# From PubChem BioAssay AID2284349 (EPA ToxCast)
# Inconclusive results are not listed. Activity calls are given as the source filed them. The calls were made as follows: active = hit-call score of the fitted dose curve at least 0.9, where 1 is the maximum; inconclusive = response in the unintended direction; inactive = score below 0.9.
# Target: frog Peroxisome Proliferator-activated Receptor-gamma (PPARg), pparg (gene 397769) (UniProt P37234)
# Assay: ATG_frPPARg_EcoTox2: Attagene TRANS-FACTORIAL EcoTox-2 HepG2 Assay for frog Peroxisome Proliferator-activated Receptor-gamma (PPARg)
# Protocol: ATG_EcoTox2 is a cell-based, multiplexed assay created by modifying the existing Attagene TRANS-FACTORIAL system to include a panel of nuclear receptors from some or all the following species: human (Homo sapiens), african clawed frog (Xenopus laevis), rainbow trout (Oncorhynchus mykiss), japanese medaka (Oryzias latipes), and zebrafish (Danio rerio). The ECOTOX2-FACTORIAL format uses HepG2, a human liver cell line, with measurements taken at 24 hours after chemical dosing in a 24-well plate. ATG_frPPARg_EcoTox2 is one of 29 assay components calculated in the ATG_EcoTox2 assay. It is designed to make measurements of mRNA induction, a form of inducible reporter, as detected with fluorescence intensity signals by Reverse transcription polymerase chain reaction (RT-PCR) and Capillary electrophoresis technology.The assay endpoint ATG_frPPARg_EcoTox2 was analyzed in the positive analysis fitting direction relative to DMSO as the negative control and baseline of activity. Using a type of inducible reporter, measures of mRNA for gain-of-signal activity can be used to understand the reporter gene at the transcription factor-level as they relate to the gene PPARg. Furthermore, this assay endpoint can be referred to as a primary readout, because this assay has produced multiple assay endpoints where this one serves a reporter gene function. To generalize the intended target to other relatable targets, this assay endpoint is annotated to the nuclear receptor intended target family, where the subfamily is non-steroidal.
# Human liver HepG2 cells are transiently transfected with multiple reporter transcription units (MRTUs) in 6-well plates using FuGene 6 reagent (Roche; 3 ml FuGene/1 mg DNA). The MRTU constructs are regulated by a cis-regulating element (promoter). Each RTU expresses a GAL4-UAS that regulates the transcription of a nearby target reporter gene sequence. A major difference between the CIS and TRANS system is that in CIS activities of endogenous TFs are measured, whereas the TRANS assay evaluates changes in activities of exogenous, chimeric NR-Gal4 proteins. […] At the end of 24 hour incubation, total RNA was isolated using TriZol reagent (Invitrogen). The isolated RNA is then reverse-transcribed using oligo(dT) primer and Mo-MLV reverse transcriptase (Invitrogen) with DNAse I (Ambion) treatment for 30 min. The one-tenth of the produced cDNA was amplified by PCR using Taq DNA polymerase (Invitrogen) and two reporter sequence-specific primers. The PCR products were fluorescently labeled by primer extension with 6-arboxyfluorescein (6-FAM) 5'-labeled reporter sequence-specific primer (2 min at 95 C, 20 s at 68 C and 10 min at 72 C) and these products were digested with 5U of HpaI (New England Biolabs) for 2h at 37 C. The fragments were purified using Qiaquick PCR columns (Qiagen), analyzed on an ABI 3130xL genetic analyzer (Applied Biosystems) with peak positions identified by using a set of X-rhodamine (ROX)-labeled MapMarker1000 molecular weight standards (BioVentures). The raw capillary electrophoresis data was processed using Attagraph software (Attagene).
# frog Peroxisome Proliferator-activated Receptor-gamma (PPARg), pparg (gene 397769), sequence (P37234 whole entry, looked up): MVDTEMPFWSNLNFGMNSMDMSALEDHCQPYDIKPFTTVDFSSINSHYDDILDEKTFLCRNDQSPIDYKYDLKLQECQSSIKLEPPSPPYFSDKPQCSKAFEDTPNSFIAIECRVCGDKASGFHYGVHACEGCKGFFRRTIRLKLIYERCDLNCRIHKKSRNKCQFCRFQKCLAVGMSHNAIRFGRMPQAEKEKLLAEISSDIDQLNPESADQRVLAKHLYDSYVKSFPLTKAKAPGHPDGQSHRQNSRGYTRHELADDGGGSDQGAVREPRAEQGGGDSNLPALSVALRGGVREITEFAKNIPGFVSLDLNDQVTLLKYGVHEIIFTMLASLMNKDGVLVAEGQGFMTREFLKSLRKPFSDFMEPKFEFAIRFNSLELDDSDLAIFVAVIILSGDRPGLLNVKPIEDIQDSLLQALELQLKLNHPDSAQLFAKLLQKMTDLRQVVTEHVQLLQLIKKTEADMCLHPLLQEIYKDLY
row,Structure (SMILES),outcome
1,CC(C)OC(=O)C(C)(C)Oc1ccc(C(=O)c2ccc(Cl)cc2)cc1,inactive
2,Cc1cccc(Nc2cc(Cl)nc(SCC(=O)O)n2)c1C,inactive
3,C=C(c1ccc(C(=O)O)cc1)c1cc2c(cc1C)C(C)(C)CCC2(C)C,inactive
4,C[C@@H]1C[C@H]2[C@@H]3CCC4=CC(=O)C=C[C@]4(C)[C@@]3(F)[C@@H](O)C[C@]2(C)[C@@]1(O)C(=O)COP(=O)(O)O,inactive
5,CC(C)(Oc1ccc(Cl)cc1)C(=O)O,inactive
6,Cc1ccc(C)c(OCCCC(C)(C)C(=O)O)c1,inactive
7,CC(c1cc2ccccc2s1)N(O)C(N)=O (stereo not drawn),inactive
8,CC(C)(Oc1ccc(CCNC(=O)c2ccc(Cl)cc2)cc1)C(=O)O,inactive
